Reference: PubChem BioAssay (NCI)
The panel holds about 79,000 compounds, 15% with a hit somewhere; the sample as a whole holds those more often. The source made the active and inactive calls. No stated cut-off is given here; in the data, active means growth inhibition above about 70%; inactive means the rest.

Legend:
[1] = NCI Yeast Anticancer Drug Screen. Data for the rad52 strain (AID 147);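 further: 0% = growth of vehicle-treated control cultures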; details: S. cerevisiae rad52 mutant growth inhibition, stronger effect = higher value
Outline: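 DNA repair-defective yeast; compound exposure; growth scored against vehicle controls.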

[2] = NCI Yeast Anticancer Drug Screen. Data for the wt1 strain (AID 149);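 further: 0% = growth of vehicle-treated wt1 cultures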; details: S. cerevisiae wt1 strain (SPY 50644) growth inhibition, stronger effect = higher value
Outline: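 Growth inhibition read against vehicle controls after compound exposure of the wt1 yeast strain.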

[3] = NCI Yeast Anticancer Drug Screen. Data for the rad50EPP+ strain (AID 151);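 further: 0% = growth of vehicle-treated control cultures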; details: S. cerevisiae rad50 mutant strain, stronger effect = higher value
Outline: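 rad50EPP+ yeast treated with test compounds. Readout: growth vs vehicle control.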

[4] = NCI Yeast Anticancer Drug Screen. Data for the mgt1 strain (AID 153); details: S. cerevisiae mgt1 mutant growth inhibition, stronger effect = higher value
Outline: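 Growth inhibition relative to vehicle controls was scored for the mgt1 yeast strain after compound exposure.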

[5] = NCI Yeast Anticancer Drug Screen. Data for the rad50 strain (AID 155);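 further: 0% = growth of vehicle-only cultures of the same strain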; details: S. cerevisiae rad50 strain growth inhibition, stronger effect = higher value
Outline: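 Readout: growth inhibition relative to vehicle-treated cultures. Compound exposure was carried out in a genetically defined yeast strain deficient in DNA damage repair.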

[6] = NCI Yeast Anticancer Drug Screen. Data for the mec2-1 strain (AID 157); details: S. cerevisiae mec2-1 strain, stronger effect = higher value
Outline: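 Growth inhibition is read against vehicle-treated controls after compound exposure of the mec2-1 yeast strain, which is defective in DNA damage repair or cell cycle control.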

[7] = NCI Yeast Anticancer Drug Screen. Data for the rad14 strain (AID 159);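 further: 0% = growth of vehicle-treated control cultures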; details: S. cerevisiae rad14 strain growth inhibition, stronger effect = higher value
Outline: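 Growth inhibition vs vehicle controls; genetically altered yeast strain (DNA damage repair defect) treated with test compounds.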

[8] = NCI Yeast Anticancer Drug Screen. Data for the sgs1 mgt1 strain (AID 161);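 further: 0% = growth of cultures given vehicle only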; details: S. cerevisiae sgs1 mgt1 strain, stronger effect = higher value
Outline: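 Percent growth inhibition was derived by comparing compound-exposed mutant yeast with vehicle-exposed cultures. The strain carries alterations in DNA damage repair.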

[9] = NCI Yeast Anticancer Drug Screen. Data for the CLN2oe strain (AID 163);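 further: 0% = growth of vehicle-only control cultures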; details: S. cerevisiae CLN2oe strain, stronger effect = higher value
Outline: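 Compound-treated yeast; growth vs vehicle ctrl = % inhibition. Genetically altered strain (cell-cycle control).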

[10] = NCI Yeast Anticancer Drug Screen. Data for the cln2 rad14 strain (AID 165);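 further: 0% = growth equal to vehicle treated cultures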; details: S. cerevisiae cln2 rad14 strain, stronger effect = higher value
Outline: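 Growth inhibition, relative to vehicle-treated controls, is the read-out. The test organism is a yeast strain with defined genetic alterations, cln2 rad14.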

[11] = NCI Yeast Anticancer Drug Screen. Data for the bub3 strain (AID 167); details: S. cerevisiae bub3 mutant strain, stronger effect = higher value
Outline: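 Readout: yeast growth inhibition, expressed relative to vehicle-only wells. The test organism is a mutant strain from a panel with lesions in DNA repair or checkpoint genes.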

[12] = NCI Yeast Anticancer Drug Screen. Data for the wt2 strain (AID 169);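 further: 0% = growth of vehicle-treated yeast cultures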; details: S. cerevisiae wt2 strain growth inhibition, stronger effect = higher value
Outline: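 Compound exposure of yeast; growth compared with vehicle controls; inhibition reported.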

[13] = NCI Yeast Anticancer Drug Screen. Data for the mlh1 strain (AID 171);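 further: 0% = growth of vehicle-treated control cultures of the same strain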; details: S. cerevisiae mlh1 strain growth inhibition, stronger effect = higher value
Outline: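 Compounds are applied to a genetically altered yeast strain, and its growth is compared with that of vehicle-treated cultures to give percent inhibition.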

[14] = NCI Yeast Anticancer Drug Screen. Data for the sgs1 strain (AID 173);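 further: 0% = growth of vehicle-only control cultures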; details: S. cerevisiae sgs1 mutant, stronger effect = higher value
Outline: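 Compounds applied to genetically altered yeast; growth compared with vehicle-treated cultures to give % inhibition.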

[15] = NCI Yeast Anticancer Drug Screen. Data for the mlh1 rad18 strain (AID 175); details: S. cerevisiae mlh1 rad18 strain growth inhibition, stronger effect = higher value
Outline: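 Cells of a genetically altered yeast strain, deficient in DNA damage repair, were treated with compound. Their growth was then compared with that of vehicle-treated cultures to give inhibition.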

[16] = NCI Yeast Anticancer Drug Screen. Data for the rad18 strain (AID 177); details: S. cerevisiae rad18 mutant growth inhibition, stronger effect = higher value
Outline: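 Compounds are applied to a repair-deficient yeast strain, and growth is compared with that of vehicle-treated cultures to give percent inhibition.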

[17] = at 5.0 µM (retest, dose inferred, filed as 0.5)
[18] = at 50.0 µM (retest, dose inferred, filed as 5.0)

Measured: growth inhibition

Cc1c(Cl)c(C)c(Cl)c(O)c1Cl
inactive: [1]; at 1.2 µM 17% | [1]; at 3.7 µM 7% | [1]; at 11.0 µM 28% | [2]; at 1.2 µM 11% | [2]; at 3.7 µM 9% | [2]; at 11.0 µM 13% | [3]; at 1.2 µM -21% | [3]; at 3.7 µM -9% | [3]; at 11.0 µM -6% | [4]; at 1.2 µM 18% | [4]; at 3.7 µM 7% | [4]; at 11.0 µM 56% | [5]; at 1.2 µM -14% | [5]; at 3.7 µM -21% | [5]; [17] 45% | [5]; at 11.0 µM -8% | [6]; at 1.2 µM -19% | [6]; at 3.7 µM 7% | [6]; [17] 51% | [6]; at 11.0 µM -7% | [7]; at 1.2 µM 5% | [7]; at 3.7 µM 6% | [7]; at 11.0 µM 11% | [8]; [17] 2% | [9]; at 1.2 µM 8% | [9]; at 3.7 µM -11% | [9]; at 11.0 µM 29% | [10]; [17] 32% | [11]; at 1.2 µM -17% | [11]; at 3.7 µM -2% | [11]; [17] 27% | [11]; at 11.0 µM 12% | [12]; at 1.2 µM -25% | [12]; at 3.7 µM -20% | [12]; at 11.0 µM 14% | [13]; at 1.2 µM 8% | [13]; at 3.7 µM -4% | [13]; at 11.0 µM 29% | [14]; at 1.2 µM 15% | [14]; at 3.7 µM 9% | [14]; at 11.0 µM 34% | [15]; [17] 33% | [16]; at 1.2 µM -26% | [16]; at 3.7 µM -4% | [16]; at 11.0 µM -25% | [16]; at 33.0 µM 65%
active: [1]; at 33.0 µM 79% | [1]; at 100.0 µM 98% | [2]; at 33.0 µM 80% | [2]; at 100.0 µM 98% | [3]; at 33.0 µM 75% | [3]; at 100.0 µM 93% | [4]; at 33.0 µM 98% | [4]; at 100.0 µM 98% | [5]; at 33.0 µM 92% | [5]; [18] 95% | [5]; at 50.0 µM 92.9% | [5]; at 100.0 µM 98% | [6]; at 33.0 µM 79% | [6]; [18] 96% | [6]; at 50.0 µM 93.2% | [6]; at 100.0 µM 99% | [7]; at 33.0 µM 95% | [7]; at 100.0 µM 99% | [8]; [18] 99% | [8]; at 50.0 µM 90.8% | [9]; at 33.0 µM 88% | [9]; at 100.0 µM 99% | [10]; [18] 100% | [10]; at 50.0 µM 93% | [11]; at 33.0 µM 76% | [11]; [18] 100% | [11]; at 50.0 µM 93% | [11]; at 100.0 µM 100% | [12]; at 33.0 µM 92% | [12]; at 100.0 µM 99% | [13]; at 33.0 µM 91% | [13]; at 100.0 µM 99% | [14]; at 33.0 µM 95% | [14]; at 100.0 µM 99% | [15]; [18] 97% | [15]; at 50.0 µM 72.2% | [16]; at 100.0 µM 97%

CCCC/C=C1\CCC(CN2CCCC2)C1=O (stereo unspecified)
inactive: [1]; at 1.2 µM -18% | [1]; at 3.7 µM -24% | [1]; at 11.0 µM -10% | [1]; at 33.0 µM 17% | [2]; at 1.2 µM -10% | [2]; at 3.7 µM -17% | [2]; at 11.0 µM 9% | [2]; at 33.0 µM 16% | [2]; at 100.0 µM 26% | [3]; at 1.2 µM -4% | [3]; at 3.7 µM -6% | [3]; at 11.0 µM -8% | [3]; at 33.0 µM 10% | [4]; at 1.2 µM 21% | [4]; at 3.7 µM 21% | [4]; at 11.0 µM 39% | [4]; at 33.0 µM 62% | [5]; at 1.2 µM 7% | [5]; at 3.7 µM 25% | [5]; [17] 40% | [5]; at 11.0 µM 20% | [5]; at 33.0 µM 40% | [5]; [18] 44% | [6]; at 1.2 µM 0% | [6]; at 3.7 µM 7% | [6]; [17] 4% | [6]; at 11.0 µM 27% | [6]; at 33.0 µM 23% | [6]; [18] 35% | [6]; at 50.0 µM 59.2% | [7]; at 1.2 µM 28% | [7]; at 3.7 µM 44% | [7]; at 11.0 µM 66% | [8]; [17] 18% | [8]; [18] 51% | [9]; at 1.2 µM 28% | [9]; at 3.7 µM 48% | [9]; at 11.0 µM 49% | [10]; [17] 39% | [10]; [18] 55% | [11]; at 1.2 µM 1% | [11]; at 3.7 µM 33% | [11]; [17] 50% | [11]; at 11.0 µM 39% | [11]; at 33.0 µM 63% | [12]; at 1.2 µM -33% | [12]; at 3.7 µM -17% | [12]; at 11.0 µM -3% | [12]; at 33.0 µM 20% | [13]; at 1.2 µM 22% | [13]; at 3.7 µM 36% | [13]; at 11.0 µM 56% | [14]; at 1.2 µM -1% | [14]; at 3.7 µM 22% | [14]; at 11.0 µM 44% | [14]; at 33.0 µM 67% | [15]; [17] 41% | [16]; at 1.2 µM -3% | [16]; at 3.7 µM 15% | [16]; at 11.0 µM 34% | [16]; at 33.0 µM 65%
active: [1]; at 100.0 µM 79% | [3]; at 100.0 µM 76% | [4]; at 100.0 µM 95% | [5]; at 50.0 µM 83% | [5]; at 100.0 µM 79% | [6]; at 100.0 µM 85% | [7]; at 33.0 µM 82% | [7]; at 100.0 µM 93% | [8]; at 50.0 µM 78.2% | [9]; at 33.0 µM 70% | [9]; at 100.0 µM 79% | [10]; at 50.0 µM 73.3% | [11]; [18] 81% | [11]; at 50.0 µM 80.7% | [11]; at 100.0 µM 94% | [12]; at 100.0 µM 74% | [13]; at 33.0 µM 76% | [13]; at 100.0 µM 97% | [14]; at 100.0 µM 94% | [15]; [18] 80% | [15]; at 50.0 µM 73.5% | [16]; at 100.0 µM 92%
